rCAG binder: binds r(CAG) RNA repeats; inhibition, % at 3 µM; 370,000 tested, 1.3% active; r(CAG) RNA repeat, TO-PRO-1 dye displacement fluorescence;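 active means inhibition above the plate cutoff, the mean of all test compounds on that plate plus 3 SD, cut at about 35% in these data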;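 further: 0% = DMSO alone and 100% = 100 µM mitoxantrone as full dye displacement; higher means more dye released from RNA so lower well fluorescence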
ADAM17 inh: ADAM17 inhibition, QFRET primary screen. AID 720648. inhibition, % at 6.95 µM. P78536. 370,000 tested, 0.83% active. recombinant ADAM17, EDANS/DABCYL FRET peptide cleavage;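 active means inhibition above the mean of compounds lying between control limits plus 3 SD, set per campaign, cut at about 8.5% in these data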;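 further: 0% = DMSO-only wells as the low control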
AHR activator: activates the human aryl hydrocarbon receptor. P35869. AHR-responsive luciferase reporter cells, luminescence. activation, % at 5 µM. 320,000 tested, 2.5% active; in the data active means activation above about 47%;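 further: 0% = vehicle wells and 100% = reference agonist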
KLK7 zymogen act: activators of human kallikrein-7 zymogen; activation, % at 7 µM; P49862; 370,000 tested, 0.9% active; AID 652039; purified proKLK7, EDANS-DABCYL substrate fluorescence; 100% is mature enzyme control, 0% vehicle;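 active means activation above the mean of all tested compounds plus 3 SD, computed per campaign excluding outliers beyond control limits, cut at about 13% in these data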
Target sequence (P49862 whole entry, looked up): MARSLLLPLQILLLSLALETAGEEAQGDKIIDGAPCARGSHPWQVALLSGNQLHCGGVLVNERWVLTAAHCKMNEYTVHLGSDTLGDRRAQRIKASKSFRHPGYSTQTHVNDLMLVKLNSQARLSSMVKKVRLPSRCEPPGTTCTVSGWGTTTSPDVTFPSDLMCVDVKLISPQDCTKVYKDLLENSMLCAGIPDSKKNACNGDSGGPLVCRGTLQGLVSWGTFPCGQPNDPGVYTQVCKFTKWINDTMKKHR
ADAM10 inh: inhibits human ADAM10 | recombinant ADAM10, EDANS/DABCYL FRET peptide cleavage, 3 h | inhibition, % at 7 µM | 370,000 tested, 0.62% active | AID 720582;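 active means inhibition above a per-campaign cutoff equal to the mean of compounds falling between control-based bounds plus 3 SD, cut at about 20% in these data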;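 further: 0% = DMSO wells while the 100% control is not disclosed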
GRIN3A LBD mod: modulators (binders) of human NR3A ligand-binding domain. NR3A LBD differential scanning fluorimetry, Tm shift; 0% = protein alone, 100% = glycine-bound protein. Tm shift relative to glycine control, % at 25 µM. 340,000 tested, 2.5% active. AID 1259313;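 active means melting temperature shift of at least 10% of the positive control shift, at one fixed dose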
ADAM10 ctr: counter-screen for ADAM17 exosite inhibitors: inhibitors of human ADAM10. inhibition, % at 6.95 µM. 2,900 tested, 47% active. recombinant ADAM10, EDANS/DABCYL FRET peptide cleavage, 3 h. shares compounds with ADAM17 inh;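 active means mean inhibition over the triplicate runs exceeds the activity threshold set in the earlier primary screen, cut at about 20% in these data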;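 further: 0% = DMSO wells and 100% = marimastat wells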
ADAM17 confirm: human ADAM17 inhibition, confirmation; 2,900 tested, 65% active; shares compounds with ADAM17 inh; AID 743257; inhibition, % at 6.95 µM; recombinant ADAM17, EDANS/DABCYL QFRET peptide cleavage;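 active means mean inhibition across replicates above the hit cutoff set in the primary screen, cut at about 8.5% in these data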;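 further: 0% = DMSO wells and 100% = marimastat wells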
* = called active by the depositor; . = no result shown. Hits are enriched below; roughly 7% of the tested compounds scored in any of these assays.

SMILES	rCAG binder	ADAM17 inh	AHR activator	KLK7 zymogen act	ADAM10 inh	GRIN3A LBD mod	ADAM10 ctr	ADAM17 confirm
COc1ccccc1-c1csc(C(NC(C)=O)c2cccc(F)c2)n1 (centres undefined)	1	-5	.	0	-9	.	.	.
COc1ccc(NS(=O)(=O)c2cccc(C(=O)NCC(c3ccc(OC)cc3)N3CCCC3)c2)cc1 (centres undefined)	0	-2	-1	0	-9	0	.	.
COc1ccc(C(CNC(=O)c2cccc(N(C)C)c2)N2CCCC2)cc1 (centres undefined)	8	9.4*	3	1	2	1	-41	-3
CC1(C(=O)Nc2ccc(Cl)c(Cl)c2)CCN1C(=O)C1CCCCC1 (centres undefined)	2	10*	.	0	-1	.	9	9.9*
COc1ccc(-c2nnc(SCC(=O)N(C)C3CCS(=O)(=O)C3)n2CC(C)C)cc1 (centres undefined)	3	0	.	0	0	.	.	.
COc1ccc(-c2cc(C(=O)OCC(=O)c3ccc(C)c([N+](=O)[O-])c3)c3ccccc3n2)cc1	-3	-20	-3	2	-68	-7	.	.
Cc1cc(C)c2oc(=O)cc(CN3CCCCC3)c2c1	-4	-3	3	0	-2	1	.	.
O=C(NC(=S)Nc1ccc2c(c1)OCCO2)c1cccc2ccccc12	1	11*	3	0	19	-4	18	11*
CC(C)(C)S(=O)(=O)/C(C#N)=C/c1cccn1S(=O)(=O)c1ccccc1	2	9.4*	.	1	5	.	24*	12*
CCN(CC)CCCNC(=O)CNC(=O)c1nn(-c2ccc(OC)cc2OC)c(=O)c2ccccc12	4	-2	.	0	-14	.	.	.
CCN(CC)S(=O)(=O)c1ccc2c(c1)N(CC(=O)Nc1ccc(NC(C)=O)cc1)C(=O)CO2	-1	-2	3	0	2	-1	.	.
Cc1ccc(NC(=O)/C=C/C(=O)O)c(NC(=O)c2ccccc2)c1	5	1	22	0	4	-1	.	.
CC(C)(C)C1CCC(=NNC(=O)C(=O)NC2CCCCC2)CC1 (centres undefined)	-1	3	1	0	-14	-11	.	.
COc1cc(NC(=O)c2ccc(S(=O)(=O)N(C)c3ccccc3)cc2)cc(OC)c1	9	10*	11	0	15	-5	30*	17*
O=C(OC1CCOC1=O)c1cc(-c2ccc(Br)cc2)nc2ccccc12 (centres undefined)	5	-4	-2	0	-17	3	.	.
COc1ccc(CNS(=O)(=O)NCc2ccc(C)cc2)cc1	1	3	-1	-1	2	2	.	.
COc1cc(CNc2ncnc3c2ncn3[C@H]2CN(Cc3cccc4ccccc34)C[C@@H](CO)O2)cc(OC)c1OC	8	6	.	1	12	.	.	.
CC1(C)CC(=O)c2sc(NS(=O)(=O)c3ccc([N+](=O)[O-])cc3)nc2C1	22	16*	0	0	8	-7	22*	8
Cc1cccc(NC(=O)CSc2nnc(SCc3ccc(Cl)cc3)s2)c1	7	8.8*	.	1	12	.	15	12*
CCC(=O)N1c2ccc(S(=O)(=O)N(CCO)Cc3ccccc3)cc2CC1C (centres undefined)	-5	-2	-1	0	-6	-1	.	.
CC(=O)N1CCc2cc(NC(=O)C3(C)CCN3Cc3ccccc3Cl)ccc21 (centres undefined)	1	-4	.	-1	-5	.	.	.
Cc1cc(C)n(CCc2nc(-c3ccc(C(C)(C)C)cc3)cs2)n1	2	12*	6	0	19	12*	14	11*
CN(c1ccccc1)S(=O)(=O)c1cccc(NC(=O)CSc2nncn2C)c1	2	-2	-3	-1	-8	-6	.	.
Cc1cc(NC(=O)/C(C#N)=C/c2ccco2)n(-c2ccccc2)n1	10	9.0*	4	0	16	-2	20*	11*
CC(=O)O[C@@H](Cc1ccc(O)cc1)C(=O)CC(C)C	3	9.2*	.	0	5	.	1	2
SMILES	rCAG binder	ADAM17 inh	AHR activator	KLK7 zymogen act	ADAM10 inh	GRIN3A LBD mod	ADAM10 ctr	ADAM17 confirm
O=C(/C=C/[C@H]1O[C@@H](n2ccc(=O)[nH]c2=O)[C@H](O)[C@@H]1O)NCCN1CCCC1	1	-2	.	0	-8	.	.	.
O=C(c1ccc(F)cc1)N1CCC(C(=O)N2CCN(S(=O)(=O)c3cccc(Cl)c3)CC2)CC1	-2	9.6*	-1	0	-4	0	-7	2
O=C(COc1ccc2ccc(=O)oc2c1)Nc1cccc(S(=O)(=O)N2CCCCC2)c1	2	-9	0	1	-35	-6	.	.
Cc1ccc(Cn2c(C(CO)Nc3nc(-c4ccc(Cl)c([N+](=O)[O-])c4)cs3)nc3ccccc32)cc1 (centres undefined)	25	17*	37	0	20	26*	16	9.7*
Cc1ccc(C(=O)NCCNc2ccc([N+](=O)[O-])cc2C(F)(F)F)cc1	1	8.8*	10	0	14	-4	20*	12*
C[C@@H](NC(=O)c1nc[nH]c1C(=O)N1CCc2ccccc2C1)c1ccccc1	3	9.0*	0	1	7	0	-4	-3
C=CCn1c(C)nnc1SCC(=O)Nc1ccccc1C(=O)NC1CC1	0	5	.	0	-6	0	.	.
CS(=O)(=O)c1nc(-c2ccccc2)c(-c2ccccc2)[nH]1	5	0	-2	0	-6	0	.	.
C=CCn1c(COc2cc(C)ccc2C(C)C)nnc1SCC(=O)c1c(N)n(C)c(=O)n(C)c1=O	2	0	0	0	6	-2	.	.
NC1=NC2(CCC(c3ccccc3)CC2)n2c(nc3ccccc32)N1 (centres undefined)	6	9.0*	1	0	0	-3	12	7
Clc1ccc(-n2c(SC/C=C/c3ccccc3)nnc2-c2cccnc2)cc1	3	14*	1	0	19	-1	1	6
COC(=O)c1cc2occc2n1CC(=O)Nc1ccc(OC)c(OC)c1	-2	-2	2	0	1	-4	.	.
O=C(COc1ccc2oc(-c3ccccc3)cc(=O)c2c1)Nc1ccccc1	2	-2	-1	1	-10	5	.	.
